28 molecules from PubChem BioAssay (EPA / NIEHS) can be followed below.

Several values for one entry are separate records, joined by “and”; a condition that tells them apart may be missing. Equal entries are not always repeated. More than one record can exist for a structure, and the calls need not agree. Activity calls are given as the source filed them. How the source made its calls: active means hit-call score of the fitted dose curve at least 0.9, where 1 is the maximum; inactive means score below 0.9.

Assay [1] is described as follows: ATG_GLI_CIS: Attagene CIS-FACTORIAL HepG2 Assay for human Zinc Finger Protein GLI1 (AID 2282945). The note with it: HepG2, Attagene cis-factorial reporter mRNA, GLI element; actives raise or lower the signal. A digest of the protocol:
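HepG2 cells transiently transfected with cis-promoter multiplexed reporter units report endogenous transcription factor activity. After 24 h chemical exposure, reporter mRNA was quantified by RT-PCR, 6-FAM labelling, HpaI digestion and capillary electrophoresis, with bidirectional fitting against DMSO.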

The nature of assay [2]: ATG_GRE_CIS: Attagene CIS-FACTORIAL HepG2 Assay for human Glucocorticoid Response Elements (GRE) (AID 2282947). To be noted: HepG2 GRE cis-reporter, Attagene multiplex mRNA; actives raise or lower the signal. A digest of the protocol:
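Following 24 h chemical exposure of transiently transfected HepG2 cells, total RNA was reverse-transcribed and reporter cDNA amplified, fluorescently labelled and sized by capillary electrophoresis. Signal gain or loss was fitted relative to DMSO vehicle.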

Assay [3] can be described thus: ATG_ISRE_CIS: Attagene CIS-FACTORIAL HepG2 Assay for human Interferon Regulatory Factor 1 (IRF1) binding to an Interferon-Stimulated Response Element (ISRE) (AID 2282948). To be noted: HepG2 ISRE cis-reporter (Attagene), mRNA transcription readout; actives raise or lower the signal. A digest of the protocol:
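Quantitation relies on labelled RT-PCR fragments separated by capillary electrophoresis. Human HepG2 cells bearing cis-promoter reporter constructs were treated 24 h; DMSO served as baseline for bidirectional fitting.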

The nature of assay [4]: ATG_M_32_CIS: Attagene CIS-FACTORIAL HepG2 Assay for M32 Transcription Factor (Internal Marker) (AID 2282949).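 Further: background control marker of the multiplexed CIS panel rather than a real target.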 The note with it: HepG2 Attagene cis-factorial M32 reporter, mRNA; actives raise or lower the signal. The method in brief: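 Fluorescent capillary electrophoresis peaks of HpaI-digested, FAM-labelled RT-PCR reporter products give the signal. Source: transiently transfected human liver HepG2 cells, 24 h after chemical dosing; bidirectional fitting against DMSO.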

Assay [5] in a line: ATG_M_06_CIS: Attagene CIS-FACTORIAL HepG2 Assay for M06 Transcription Factor (Internal Marker) (AID 2282950). The note with it: HepG2 Attagene CIS-FACTORIAL M06 internal marker reporter; actives raise or lower the signal. The method in brief: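 Terse: HepG2, transient MRTU transfection (FuGene 6), 24 h dosing; total RNA, oligo(dT) RT, PCR, FAM label, HpaI cut, capillary electrophoresis; bidirectional fit vs DMSO baseline; background-control endpoint.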

Assay [6] deals with Hypoxia-inducible factor 1-alpha (Homo sapiens) (UniProt Q16665). Put plainly: ATG_HIF1a_CIS: Attagene CIS-FACTORIAL HepG2 Assay for human Hypoxia Inducible Factor 1 (HIF1A) (AID 2282951). To be noted: HepG2 Attagene cis-factorial HIF1a reporter transcription; actives raise or lower the signal. A digest of the protocol: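 Activity is fitted in both directions relative to DMSO. Reporter transcripts are read by RT-PCR, fluorescent primer extension and capillary electrophoresis after 24 h chemical treatment. The cells are HepG2 carrying transiently transfected cis-element-driven reporter units responding to endogenous factors.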
Chain of Hypoxia-inducible factor 1-alpha (Homo sapiens) (Q16665 whole entry, looked up): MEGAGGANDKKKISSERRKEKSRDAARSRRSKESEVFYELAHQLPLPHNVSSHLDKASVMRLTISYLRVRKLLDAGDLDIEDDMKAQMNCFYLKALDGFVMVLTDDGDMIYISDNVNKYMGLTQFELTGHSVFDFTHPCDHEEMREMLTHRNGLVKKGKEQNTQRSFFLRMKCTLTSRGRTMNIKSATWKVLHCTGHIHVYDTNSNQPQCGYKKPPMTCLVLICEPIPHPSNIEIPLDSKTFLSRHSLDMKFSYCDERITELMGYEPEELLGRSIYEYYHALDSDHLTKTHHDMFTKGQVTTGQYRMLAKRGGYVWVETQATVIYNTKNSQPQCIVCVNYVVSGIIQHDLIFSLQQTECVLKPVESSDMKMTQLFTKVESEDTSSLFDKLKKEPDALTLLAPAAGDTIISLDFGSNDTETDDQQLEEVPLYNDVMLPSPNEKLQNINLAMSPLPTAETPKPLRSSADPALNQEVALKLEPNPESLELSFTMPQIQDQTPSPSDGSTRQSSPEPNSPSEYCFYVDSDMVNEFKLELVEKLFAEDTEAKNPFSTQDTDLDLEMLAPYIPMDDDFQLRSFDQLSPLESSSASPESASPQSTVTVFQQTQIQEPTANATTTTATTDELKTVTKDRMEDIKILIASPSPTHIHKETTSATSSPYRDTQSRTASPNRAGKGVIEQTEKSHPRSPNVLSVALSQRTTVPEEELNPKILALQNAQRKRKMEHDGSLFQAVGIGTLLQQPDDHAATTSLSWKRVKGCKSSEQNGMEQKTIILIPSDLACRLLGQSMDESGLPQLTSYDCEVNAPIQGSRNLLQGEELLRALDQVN

Assay [7] has as its target Hepatocyte nuclear factor 6 (Homo sapiens) (UniProt Q9UBC0). Put plainly: ATG_HNF6_CIS: Attagene CIS-FACTORIAL HepG2 Assay for human Hepatocyte Nuclear Factor 6 (HNF6) (AID 2282952). To be noted: HepG2 Attagene cis-factorial HNF6 reporter transcription; actives raise or lower the signal. A digest of the protocol: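 HepG2 cells transiently transfected with cis-element-driven multiple reporter transcription units, dosed 24 h; reporter mRNA quantified by RT-PCR, FAM primer extension, HpaI digestion and capillary electrophoresis; bidirectional fit versus DMSO baseline.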

In assay [8] the target is Heat shock factor protein 1 (Homo sapiens) (UniProt Q00613). Put plainly: ATG_HSE_CIS: Attagene CIS-FACTORIAL HepG2 Assay for human Heat Shock Transcription Factor 1 (HSE) (AID 2282953). To be noted: HepG2 HSE cis-reporter, Attagene RNA transcription; actives raise or lower the signal. The method in brief:
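Read-out: fluorescence of reporter-specific RT-PCR fragments separated by capillary electrophoresis. HepG2 carrying transfected cis-element reporter units; 24 h dosing; activity fitted in both directions relative to DMSO baseline.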

The nature of assay [9]: ATG_MRE_CIS: Attagene CIS-FACTORIAL HepG2 Assay for human Metal Responsive Element (MRE) (AID 2282954). The note with it: HepG2 MRE cis-reporter transcription, Attagene multiplex; actives raise or lower the signal. A digest of the protocol:
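Step one: transfect HepG2 with cis-regulated reporter units. Step two: dose 24 h. Step three: isolate RNA, RT-PCR, 6-FAM label, HpaI digest, capillary electrophoresis. Fit bidirectionally to DMSO.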

Chain of Heat shock factor protein 1 (Homo sapiens) (Q00613 whole entry, looked up, the tested form may be a part): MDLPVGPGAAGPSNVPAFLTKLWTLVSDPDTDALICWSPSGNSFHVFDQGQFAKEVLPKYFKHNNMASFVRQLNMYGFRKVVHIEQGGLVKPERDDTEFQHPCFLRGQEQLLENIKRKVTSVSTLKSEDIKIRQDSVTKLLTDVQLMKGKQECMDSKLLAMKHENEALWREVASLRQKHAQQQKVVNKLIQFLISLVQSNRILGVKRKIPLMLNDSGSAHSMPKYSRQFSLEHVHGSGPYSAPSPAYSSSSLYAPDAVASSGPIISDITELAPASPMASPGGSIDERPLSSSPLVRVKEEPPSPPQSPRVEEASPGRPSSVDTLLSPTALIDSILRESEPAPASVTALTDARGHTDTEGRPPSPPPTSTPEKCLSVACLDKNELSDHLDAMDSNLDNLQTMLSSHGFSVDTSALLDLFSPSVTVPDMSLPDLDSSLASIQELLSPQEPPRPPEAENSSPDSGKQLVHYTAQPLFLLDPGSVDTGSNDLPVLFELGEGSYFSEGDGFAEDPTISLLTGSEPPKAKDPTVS
Chain of Hepatocyte nuclear factor 6 (Homo sapiens) (Q9UBC0 whole entry, looked up): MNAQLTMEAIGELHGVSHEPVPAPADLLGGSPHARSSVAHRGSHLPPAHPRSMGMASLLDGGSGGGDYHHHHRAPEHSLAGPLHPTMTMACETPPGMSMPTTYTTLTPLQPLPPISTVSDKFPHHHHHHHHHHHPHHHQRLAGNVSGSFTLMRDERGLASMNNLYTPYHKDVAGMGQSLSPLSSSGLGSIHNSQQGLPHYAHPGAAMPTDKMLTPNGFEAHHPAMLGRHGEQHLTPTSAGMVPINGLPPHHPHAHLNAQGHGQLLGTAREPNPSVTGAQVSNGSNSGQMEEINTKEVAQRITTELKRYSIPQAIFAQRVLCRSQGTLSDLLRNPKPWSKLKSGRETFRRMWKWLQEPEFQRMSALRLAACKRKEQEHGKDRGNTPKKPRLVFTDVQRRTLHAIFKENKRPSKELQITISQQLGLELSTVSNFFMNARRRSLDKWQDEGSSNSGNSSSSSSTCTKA

On to `C1CCCNCC1`, for which the molecule was called inactive in assay [1], in assay [2], in assay [3], in assay [4], in [5] and in [6]. For the same molecule, the molecule was classed as inactive in assay [7], in [8] and in [9].

In general, AC50 refers to the concentration at which the activity in the assay is half-maximal. Consider `N=C1N=C(N)c2ccccc21`, for which the result in assay [1], in [2], in assay [4], in assay [5], in [6] and in assay [7] was inactive. The molecule was called inactive in assay [8]. Moreover, the results for the AC50 in assay [3] and in assay [9] were 74.1 µM (active) and 74.5 µM (active), respectively.

Regarding `CC(C)N(c1ccccc1)C(C)C`, the call in assay [1], in assay [2], in assay [3], in assay [4], in assay [5] and in [6] was inactive. Besides, the molecule was classed as inactive in [7], in assay [8] and in assay [9].

For the molecule `CC1=CC(O)CC(C)(C)C1` (stereo unspecified), the result in assay [1], in [2], in assay [3], in assay [4], in assay [5] and in assay [6] was inactive. For the same molecule, the molecule was called inactive in [7], in assay [8] and in [9].

For `CCOC(=O)COC(=O)c1ccccc1C(=O)OCC`, the result in [1], in assay [2], in assay [3], in assay [4], in [5] and in assay [6] was inactive. Further, the result in assay [7], in assay [8] and in assay [9] was inactive.

With `CC(=O)CCc1ccc(O)cc1`, the call in [1], in assay [2], in assay [3], in assay [4], in assay [5] and in assay [6] was inactive. For the same molecule, the molecule was called inactive in assay [7], in assay [8] and in assay [9].

For the molecule `CC(C)(CO)CO`, the outcome in assay [1], in [2], in [3], in [4], in assay [5] and in assay [6] was inactive. In addition, the outcome in assay [7], in assay [8] and in [9] was inactive.

`CCCOC(=O)CC`: the molecule was called inactive in [1], in [2], in assay [3], in assay [4], in [5] and in assay [6]. Also, the result in assay [7], in [8] and in assay [9] was inactive.

In the case of `NC(N)=NC(N)=NCCc1ccccc1`, the result in assay [1], in assay [2], in [3], in [4], in assay [5] and in assay [6] was inactive. Moreover, the molecule was called inactive in [7], in assay [8] and in assay [9].

For the molecule `C=C(C)C(=O)OCCC[Si](OC)(OC)OC`, the result in assay [1], in assay [2], in assay [3], in [4], in assay [5] and in assay [6] was inactive. For the same molecule, the result in assay [7], in [8] and in assay [9] was inactive.

For the molecule `CC(C)Cc1ccccc1`, the molecule was classed as inactive in [1], in assay [2], in assay [3], in assay [4], in assay [5] and in [6]. Also, the call in assay [7], in assay [8] and in assay [9] was inactive.

Consider `C1COCO1`, for which the molecule was called inactive in assay [1], in [2], in assay [3], in assay [4], in assay [5] and in assay [6]. The result in assay [7], in assay [8] and in assay [9] was inactive.

Take `c1ccc(OCCOc2ccccc2)cc1`: the outcome in [1], in assay [2], in assay [3], in [4], in assay [5] and in assay [7] was inactive. For the same molecule, the molecule was called inactive in assay [8] and in [9]. In assay [6], the AC50 is 26.4 µM (active).

For the molecule `Cc1cccc(C)c1`, the molecule was called inactive in [1], in [2], in assay [3], in assay [4], in assay [5] and in [6]. Besides, the molecule was called inactive in assay [7], in assay [8] and in assay [9].

With `O=S1(=O)CC=CC1`, the call in assay [1], in [2], in [3], in assay [4], in assay [5] and in [6] was inactive. Further, the result in assay [7], in [8] and in assay [9] was inactive.

As to `C=C(C)C(=O)OCCC(C)OC(=O)C(=C)C` (stereo unspecified), the molecule was classed as inactive in assay [1], in [2], in assay [3], in assay [4], in assay [5] and in assay [6]. In addition, the call in assay [7], in assay [8] and in assay [9] was inactive.

For the molecule `OCCCO`, the call in [1], in assay [2], in assay [3], in assay [4], in assay [5] and in [6] was inactive. Further, the molecule was called inactive in [7], in [8] and in [9].

As for `CCOC(=O)C(=O)OCC`, the outcome in [1], in [2], in assay [3], in assay [4], in assay [5] and in assay [6] was inactive. The molecule was called inactive in [7], in assay [8] and in [9].

Take `C[C@]12CC[C@@H]3c4ccc(O)cc4CC[C@H]3[C@@H]1CC[C@@H]2O`: the molecule was classed as inactive in [1], in assay [2], in assay [3], in [4], in [5] and in assay [7]. Also, the molecule was classed as inactive in [8] and in assay [9]. The AC50 in [9] is 31.8 µM (active) and 21 µM (active) and 25.8 µM (active).

As to `CCCCC1CCCCC(=O)O1` (stereo unspecified), the call in [1], in assay [2], in assay [3], in [4], in [5] and in assay [6] was inactive. Also, the molecule was classed as inactive in assay [7] and in assay [9].

As to `Nc1ccc(O)c(N)c1`, the molecule was called inactive in assay [1], in [2], in [3], in assay [4], in assay [5] and in [6]. The result in assay [7] and in assay [9] was inactive.

Regarding `CC(C)(C)c1cccc(O)c1`, the molecule was classed as inactive in assay [1], in assay [2], in [3], in assay [4], in assay [5] and in assay [6]. Besides, the molecule was classed as inactive in assay [7] and in [9].

Regarding `CC(=O)c1cccnc1`, the molecule was called inactive in [1], in assay [2], in [3], in [4], in [5] and in assay [6]. The result in assay [7] and in assay [9] was inactive.

Regarding `CC(C)COC(=O)c1ccccc1`, the molecule was classed as inactive in assay [1], in assay [2], in assay [3], in assay [4], in assay [5] and in [6]. Also, the outcome in assay [7] and in [9] was inactive.

`O=C(O)c1ccc(C(=O)O)c(C(=O)O)c1`: the result in [1], in assay [2], in assay [3], in [4], in assay [5] and in assay [7] was inactive. Moreover, the outcome in assay [8] and in [9] was inactive.

In the case of `CCCCOCCOCCOCCO`, the outcome in assay [1], in assay [3], in assay [4], in assay [5], in assay [6] and in assay [7] was inactive. Besides, the outcome in assay [8] and in assay [9] was inactive.

In the case of `ClCCOCCOCCCl`, the molecule was classed as inactive in assay [1], in assay [3], in [4], in assay [5], in [6] and in assay [7]. For the same molecule, the molecule was called inactive in assay [8] and in [9].

As for `CNC(=C[N+](=O)[O-])NCCSCc1ccc(CN(C)C)o1`, the molecule was classed as inactive in assay [1], in assay [2], in assay [3], in assay [4], in assay [5] and in assay [9].
